A short description of this test: inhibitors of HIV fusion peptide binding, primary screen, biochemical, uHTS, fluorescence dequenching (AID 1986). Conditions: cell-free peptide binding, 30 min, stronger effect = higher value.
Setting [1] is: measured here: repeat confirmation average inhibition, at 18.6 µM.

Hit rate of the full screen: of about 290,000 compounds, about 890 (0.31%) were called active. Cut-off read from the data, not from the text of the source: active = inhibition mostly above about 52% (no sharp cut-off); inactive = mostly below about 76%. What follows is part of a selection rich in actives, with near analogues and random picks from the rest.

One may read the inhibition as the drop in the measured response relative to a control, in per cent. Take `C=CCn1c(CCC(O)COCCC)n[nH]c1=S` (stereo not drawn): the inhibition (at 20 µM) is -0.8% (inactive).

In the case of `CC(=O)Oc1ccc(/C=N/NC2=NS(=O)(=O)c3ccccc32)cc1`, the inhibition (at 20 µM) was 0.3% (inactive).

As to `CCCCc1ccc(-c2csc(/C(C#N)=C/c3ccc(C)o3)n2)cc1`, the inhibition (at 20 µM) was 0.2% (inactive). `CCC1=NN2C(=N)/C(=C\c3cccn3-c3ccc(Cl)cc3)C(=O)N=C2S1`: the inhibition (at 20 µM) is 30.5% (inactive). Same read-out and setting: with `CCS(=O)(=O)C1=NN2C(=N)/C(=C\c3ccc(OC(=O)c4ccco4)cc3)C(=O)N=C2S1` the figure was 39.2% (inactive). On to `Cc1cccc(NC(=O)CN2C(=O)S/C(=C\c3ccc(-c4cccc(C(=O)O)c4C)o3)C2=O)c1`, for which the inhibition (at 20 µM) was 55.2% (active). On the same count and under the same terms, with `CN1CCN(c2ccc(NC(=O)CSc3nnnn3-c3ccccc3F)cc2)CC1` the figure was -0.3% (inactive); with `Cc1ccc(OCC(=O)N/N=C\c2ccc(C)o2)c(C)c1`, 0.1% (inactive); with `O=C(Cc1cccs1)N/N=C/C=C/c1ccco1`, 31.2% (inactive).

Consider `CC(C)N1CCc2c(sc(NC(=O)Cc3ccccc3)c2C#N)C1`, for which the inhibition (at 20 µM) is -0.4% (inactive). Same read-out and setting: the value for `N#CC1CC(c2ccccc2)=NN1c1ccccc1[N+](=O)[O-]` (stereo not drawn) was -3.1% (inactive). On the same count and under the same terms, the value for `O=S(=O)(O)c1cc(O)c2c(O)c(N=Nc3cc(Cl)ccc3O)c(S(=O)(=O)O)cc2c1` was 55.7% (active); that for `COc1ccc(NS(=O)(=O)c2cccc(C(=O)Nc3ccccc3C(=O)O)c2)cc1` was 19.7% (inactive); that for `CCOc1ccc(/C=C2/C(=O)N(c3ccc(OC)cc3)C(=S)N2CC(=O)OC)cc1OCC` was 2.5% (inactive). `CCc1nnc(SCC(=O)N2CCCC(N3CCN(c4ccccc4C)CC3)C2)o1` (stereo not drawn): for the setting “at 20 µM”, the inhibition is -0.2% (inactive).

On to `O=C(OCCN1C(=O)c2cccc3c(N4CCOCC4)ccc(c23)C1=O)c1cc(Cl)cc(Cl)c1`, for which the inhibition (at 20 µM) was 88.8% (active). Still for that read-out and setting: with `O=c1c2cccc3c(N4CCOCC4)ccc(c32)c2nc3ccccc3n12` the figure was 113% (active); with `CCCCn1c(N)c(NCc2ccccc2OC)c(=O)[nH]c1=O`, 2.3% (inactive). In the case of `Cc1cc2ccccn2c1C(=O)c1ccc(NN)c([N+](=O)[O-])c1`, the inhibition (at 20 µM) was -4.5% (inactive).

For the compound `CCCCC(=O)Nc1cccn2ncnc12`, the inhibition (at 20 µM) is 0.2% (inactive). Turning to `Cc1nn(CC(=O)N2CCCC2)c(=O)c2nn(-c3ccccc3)c(C)c12`, under “at 20 µM”, the inhibition was 0.3% (inactive). Still for that read-out and setting: with `CCOc1ccc(/C=C2\SC(=S)N(C(C(=O)O)c3ccccc3)C2=O)cc1OC` (stereo not drawn) the figure was 12.1% (inactive); with `NS(=O)(=O)c1ccc(Nc2nc3ccccc3nc2NS(=O)(=O)c2cccc([N+](=O)[O-])c2)cc1`, 69.6% (active).

With `Fc1ccc(N2CCN(C(c3cccs3)c3nnnn3CCc3ccccc3)CC2)cc1` (stereo not drawn), the inhibition (at 20 µM) was -1.4% (inactive).

Take `Cc1cc(-c2ccc(Cl)s2)n[nH]1`: the inhibition (at 20 µM) is 0% (inactive). On the same count and under the same terms, with `Cc1ccc(Cl)cc1N1CCN(S(=O)(=O)c2ccc3c(c2)NC(=O)C(C)C(=O)N3)CC1` (stereo not drawn) the figure was 1.3% (inactive). Consider `Cc1ccc(N=Cc2sc(O)c3ccccc23)cc1`, for which the inhibition was 101% (active) (at 20 µM) and 104% under setting [1]. Consider `CCN(CC)c1ccc(-c2nc3cnccc3n2C)cc1`, for which, for the setting “at 20 µM”, the inhibition was 0.4% (inactive). As to `COC(=O)C(Cc1ccccc1)NC(=O)CSc1nc(C)cc(=O)[nH]1` (stereo not drawn), the inhibition (at 20 µM) is -1.7% (inactive). On to `Cc1ccc(C(C(=O)NC2CCCCC2)N(Cc2ccco2)C(=O)Cn2cnc3ccccc32)cc1` (stereo not drawn), for which the inhibition (at 20 µM) is -1.8% (inactive). The same measure, in the same setting: the value for `O=C(Cc1ccc(Cl)cc1)Nc1cc(S(=O)(=O)N2CCOCC2)ccc1N1CCCC1` was 1.2% (inactive). As for `CCN(CC)Cc1c(O)ccc2c1O/C(=C\C=C\c1ccccc1)C2=O`, the inhibition is, setting by setting: (at 20 µM) 116% (active); under setting [1], 143%. With `O=c1c(-c2nc3ccccc3o2)c2oc3ccccc3n2c2ccccc12`, the inhibition (at 20 µM) is -2.3% (inactive). `COCCCn1c(=O)/c(=C\c2ccccc2OC(F)F)s/c1=C(/C#N)C(=O)NC(C)C`: the inhibition runs as follows: (at 20 µM) 75.2% (inactive); under setting [1], 5.3%. For `COc1ccc(/C=C2\C(=O)NC(=S)N2C(=O)c2ccc(C)cc2)cc1`, the inhibition (at 20 µM) is 63.6% (active).

Turning to `COc1ccc(CN2C(=O)Cc3c2nc(N)c2c(N)nc(N4CCCCC4)c(C#N)c32)cc1`, the inhibition (at 20 µM) is 23.9% (inactive).

As for `COc1ccc(Br)cc1C(=O)Nc1ccc(N2CCCC2)cc1`, the inhibition (at 20 µM) is -1.9% (inactive).

As to `CC1=CC(=O)c2c(O)ccc(O)c2C1=O`, the inhibition (at 20 µM) is 68.3% (active).

Take `O=c1[nH]c(-[n+]2ccccc2)c(/C=N/NC([S-])=Nc2ccccc2)s1`: the inhibition is, setting by setting: (at 20 µM) 97.7% (inactive); under setting [1], 27.6%.

In the case of `N/C(Cc1cccc2ccccc12)=N\OC(=O)COc1ccccc1`, the inhibition (at 20 µM) was 2.3% (inactive). Same read-out and setting: with `CCCCCn1c(=O)[nH]c2cc(C(=O)NCCN3CCCCC3C)ccc2c1=O` (stereo not drawn) the figure was 0.7% (inactive). Same read-out and setting: with `O=C(NN=C1CCN(Cc2ccccc2)CC1)c1cc2ccccc2cc1O` the figure was 56% (active); with `COc1ccc(OC)c(C2C3CN(C(C)C)CC=C3C(C#N)=C(N)C2(C#N)C#N)c1` (stereo not drawn), -0.5% (inactive).

With `COC/C=C/C1=CC2=CC(=O)C(C)(OC(=O)c3ccco3)C(=O)C2=CO1` (stereo not drawn), the inhibition (at 20 µM) is 51% (active). Take `Cc1c(C)n(Cc2ccc(F)cc2)c2ccc(C(=O)NCCN3CCOCC3)cc12`: the inhibition (at 20 µM) is -1.7% (inactive). The same measure, in the same setting: with `COc1nc2ccccc2nc1OC` the figure was 0.6% (inactive).

As to `CN(C)[C@@H]1C(=O)C(C(=O)NCN2CCCC2)=C(O)[C@@]2(O)C(=O)C3=C(O)c4c(O)cccc4[C@@](C)(O)C3CC12` (stereo partly drawn), where the note is “at 20 µM”, the inhibition was 55.1% (active). The same measure, in the same setting: the value for `Cc1ccc(C)n1-c1ccc(C(=O)O)cc1` was -0.4% (inactive); that for `COc1cc2ccccc2cc1C(=O)NC(=S)Nc1cccc(C(=O)O)c1` was 58.8% (active); that for `CCOC1OC2C(CO)OC(n3cnc4c(N)ncnc43)C2O1` (stereo not drawn) was 1.6% (inactive). In the case of `CC1=CC2=NC(=O)/C(=C/c3coc4ccc(Cl)cc4c3=O)C(=N)N2O1`, the inhibition is 99.7% (active) (at 20 µM) and 62.3% under setting [1].

With `Cc1c(NC(=O)c2ccc3c(c2)C(=O)N(Cc2ccco2)C3=O)cccc1C(=O)O`, the inhibition (at 20 µM) is 6.1% (inactive).

`COc1ccc(-n2c(C)cc(/C=C3\C(=N)N4N=C(CC(=O)N5CCOCC5)SC4=NC3=O)c2C)cc1`: for the setting “at 20 µM”, the inhibition was 20.1% (inactive).

`O=C(NCc1cc([N+](=O)[O-])ccc1O)c1cccc(NS(=O)(=O)c2ccccc2)c1`: the inhibition (at 20 µM) is 4% (inactive). On the same count and under the same terms, the value for `Oc1oc(-c2ccccc2)nc1C=Nc1ccccc1` was -1.4% (inactive). Still for that read-out and setting: the value for `Clc1ccc(-c2cnn3c(-c4ccncc4)ccnc23)cc1` was -1.1% (inactive); that for `COc1cc(NC(=O)C2CC(=O)NC3=C2C(=O)CCC3)c(OC)cc1Cl` (stereo not drawn) was -1.9% (inactive). Same read-out and setting: the value for `O=C1NN(c2ccccc2)C(=O)/C1=C/c1ccc(Sc2ccc(Cl)cc2)o1` was 17.5% (inactive); that for `O=C(OCC1O[C@@H](OC(=O)c2cc(O)c(O)c(O)c2)[C@@H](OC(=O)c2cc(O)c(O)c(O)c2)[C@@H](OC(=O)c2cc(O)c(O)c(O)c2)[C@@H]1OC(=O)c1cc(O)c(O)c(O)c1)c1cc(O)c(O)c(O)c1` (stereo partly drawn) was 56% (active).

Turning to `O=C(O)CCc1cc(I)c(Oc2ccc(O)c(I)c2)c(I)c1`, the inhibition (at 20 µM) was 75.1% (active). Still for that read-out and setting: with `COc1cc(N2CCCC2)c(OC)cc1/C=c1/sc2nc3ccccc3n2c1=O` the figure was -3.3% (inactive); with `NC(=O)C1=C[C@H](c2ccc(C(F)(F)F)cc2)C[C@H](OCCCCO)O1`, -0.7% (inactive); with `O=C(O)C(Cc1ccccc1)n1cccc1` (stereo not drawn), 1.2% (inactive).

For `COC(=O)c1cc(C(=O)c2ccc(Cl)cc2)n2c(=O)/c(=C\N(C)C)sc12`, the inhibition (at 20 µM) was 97.1% (active) and the inhibition under setting [1] was determined as 68.7%.

For the compound `N#Cc1c2nc3ccccc3nc2n2cc(NC(=O)c3ccc(F)cc3)ccc12`, the inhibition reads like this: (at 20 µM) 76.7% (inactive); under setting [1], -2.2%.

Consider `O=C(CC1Nc2cccc3cccc(c23)NC1=O)Nc1ccc(F)cc1` (stereo not drawn), for which the inhibition was 59.6% (inactive) (at 20 µM) and -0.8% under setting [1]. For `O=C(CCCN1C(=O)/C(=C\c2ccco2)SC1=S)Nc1ccc2ccccc2c1`, in that order: 65.1% (inactive) and 3%.

For `N/C(=N\NC(=O)c1ccccc1Cl)c1cc2ccccc2oc1=O`, the inhibition (at 20 µM) was 0.3% (inactive). For `COc1cc(/C=C2\C(=O)NN(c3ccccc3)C2=O)cc([N+](=O)[O-])c1O`, the inhibition (at 20 µM) was 32.8% (inactive).

For `CCC(=O)Nc1ccc(-c2nnc(SCc3ccc(C(=O)Nc4nccs4)cc3)n2CC)cc1`, where the note is “at 20 µM”, the inhibition was -0.6% (inactive).

With `O=C(CN1CCN(c2ccccc2F)CC1)c1c[nH]c2ccc(F)cc12`, for the setting “at 20 µM”, the inhibition is 4% (inactive). For `O=C(O)CS(=O)CC(=O)Nc1cccc(C(F)(F)F)c1` (stereo not drawn), the inhibition (at 20 µM) is 0.3% (inactive). The same measure, in the same setting: the value for `N#C/C(=C/c1ccc(-c2ccc(S(N)(=O)=O)cc2)o1)c1nc2ccccc2s1` was 149% (inactive); that for `O=C(O)c1cc(Cl)c(Cl)cc1C(=O)N1CCOCC1` was 1.9% (inactive).

For the compound `CC(C)OC(=O)CSc1nc(C(C)C)nc2ccccc12`, under “at 20 µM”, the inhibition is 1.3% (inactive). Still for that read-out and setting: with `O=C(O)c1c2c(nc3ccccc13)/C(=C/c1ccc(O)cc1)CC2` the figure was 77.1% (active); with `CCOc1ccc2nc(NC(=O)CSc3ccc(Cl)cc3)sc2c1`, -1.6% (inactive); with `Cc1ccc(C)c2[nH]c(=O)c(CN(Cc3cccs3)C(=S)NCc3ccco3)cc12`, 16.7% (inactive). The same measure, in the same setting: the value for `COc1cccc(N2C(=O)C(c3ccccc3)=C(c3nc4ccccc4s3)C2NC(C)=O)c1` (stereo not drawn) was 0.6% (inactive); that for `COc1ccccc1/C=C(/C(=O)NCCCn1ccnc1)c1ccccc1` was 0.9% (inactive).

For the compound `Cn1cccc1/C=C1\SC(=S)N(NC(=O)c2ccccc2O)C1=O`, the inhibition by setting is: (at 20 µM) 66.2% (inactive); under setting [1], 25.2%. On the same counts, the results for `O=C1NC(=S)S/C1=C\c1ccc(SCc2ccccc2)o1` are 72.3% (inactive) and 15.9%. `CC(C)c1ccc2c(c1)c(SC(C)(C)C)c(CC(C)(C)C(=O)O)n2Cc1ccc(Cl)cc1`: for the setting “at 20 µM”, the inhibition was 53.9% (active). Still for that read-out and setting: with `COc1ccccc1-c1nnc(SCC(=O)N2CCC(C)CC2)o1` the figure was -1.2% (inactive). Regarding `O=C(N/N=C/c1c(F)c(F)c(F)c(F)c1F)c1cccc(S(=O)(=O)N2CCOCC2)c1`, the inhibition (at 20 µM) is 0.1% (inactive).

For the compound `COc1ccccc1S(=O)(=O)Cc1ccc(C(=O)NCc2ccco2)o1`, the inhibition (at 20 µM) is 1.6% (inactive).

For the compound `CN(C)C(=O)CSc1nnc(Cc2ccccc2)n1CC1CCCO1` (stereo not drawn), the inhibition (at 20 µM) is -1.3% (inactive).

(Values after PubChem BioAssay AID1986 (Sanford-Burnham Center for Chemical Genomics, 2009).)
